The results in this text go back to publication PMC12136788.

Substitutions are numbered along the chain they refer to. Over roughly 5,800 sequences, “enrichment r” has its median near 0.68; the highest 2% begin near 11. For the sample, the highest values were picked, then their nearest neighbours and some sequences at random.

B1: chr6:152987361:152990084:-|three_prime_utr|ENSG00000112031|control|control|control (ssRNA)
RNA: GGGAGUUCUACAGUCCGACGAUCAGAUUAUCUACUGGAUGAACUUGUACAGUCAUUGAAGGAAUACGCCGAUUAUGAAUCUUUAGUAGAAAUUAUUUCCCAAAAAGUUUAAGUUGAUUUGUUAUUUAUAGACUUUCGUAGCUUCAACAGAGGAUUGAGCAUCA
B2: chr13:52036708:52036809:-|3pUTR|ENSG00000197168|unk|total|mutant (ssRNA)
RNA: GGGAGUUCUACAGUCCGACGAUCGCCGAACUUUUGAAUACCGCCAUUAAUAUUUUUACUUUAAAGUUUCUAUUAAGAAAUCUCCGGCCGGGCAGUCUCAUCACUUUGGGAGGCCAAGGCAGGCAGAUCAUGAGGUCAGGAGUUCAACAGAGGAUUGAGCAUCA
B3: chr13:52036708:52036809:-|3pUTR|ENSG00000197168|unk|FALSE|unique (ssRNA)
RNA: B2 RNA with C25U, C26A, C40U, C41A, C83U, C84A
B4: chr12:39553730:39553837:-|3pUTR|ENSG00000173208|unk|FALSE|unique (ssRNA)
RNA: GGGAGUUCUACAGUCCGACGAUCGAAGUAUGUUAAGCUAAGCACAGAGAAAAAAAGGCAGCAAGACAUGUUUUAUAAGAUUUUAGCAUUAAGGAAGUAUAUGAUCUGACUUUUCAGAAGAAAAUAAACAAAUGCAUUAUGUAACAACAGAGGAUUGAGCAUCA
B5: chr10:62806226:62806343:+|3pUTR|ENSG00000181915|unk|FALSE|unique (ssRNA)
RNA: GGGAGUUCUACAGUCCGACGAUCCUACCCCUUAGUUAAAUAGGGUUUAUUUUCCACUCAUGCCCUUAUGCCUUUUUUUCUUAUAGUUUUUUAACUUAUUGACUGUGCAUGACCCAGUGGUUUGAAUUGUUUUUAGUUCAAGUCCAACAGAGGAUUGAGCAUCA
B6: chr7:107202531:107202632:-|3pUTR|ENSG00000164597|msi1|total|mutant (ssRNA)
RNA: GGGAGUUCUACAGUCCGACGAUCUAUUCUGAGAACUCAUAAAUAAAAUUCAGCCAAGAUUAAUCAAUCAAUCAAUCAAUCAGCCGACGUCAGAGAUAAGCAACUUUUUUUUCCAUUUAUUUGAAAUAAUAUACAAGAAUACCGCAACAGAGGAUUGAGCAUCA
B7: chr3:68976711:68977116:-|CDS|ENSG00000163378|control|control|control (ssRNA)
RNA: GGGAGUUCUACAGUCCGACGAUCCUUUUUAGGAAUACCAAAGUUUUCAACUUUUUCAGCUUUAGAAUUUGUAAAUAUUUUUGUAGAAUAUCAUAUGACUGUAAUUCCAGAGUGUUCCAACUUGUUUAUGAUAUAUUUGGGUAACAACAGAGGAUUGAGCAUCA
B8: chr10:11920118:11920232:-|3pUTR|ENSG00000151461|unk|FALSE|unique (ssRNA)
RNA: GGGAGUUCUACAGUCCGACGAUCGUAGUAUAUUUAGUCGGAGAGCACAUCUGUAUGCGACAACUUGAUUACAUCUUUUUUUCUAGCUAUUUUGCAUUUUUUCUUUUACCAUGUUUCAGUUUCUGCAUGUAGAUUUAAAUAAAACAACAGAGGAUUGAGCAUCA
B9: chr20:13714314:13714426:-|3pUTR|ENSG00000089048|unk|FALSE|unique (ssRNA)
RNA: GGGAGUUCUACAGUCCGACGAUCUUUUUCUAGCCAUAAAGGAUGGAAGUCAAGAACUUUUUGUUGUUUAGUCAUGUUAAGUAUAGUUUAUGAAAUUAACUUGUAAAUAAAAGUGUAAAAUAUUUUCAUUAUUUUGUAUAGCACCAACAGAGGAUUGAGCAUCA
B10: chr8:58582127:58582250:+|3pUTR|ENSG00000137575|unk|FALSE|bound_elsewhere (ssRNA)
RNA: GGGAGUUCUACAGUCCGACGAUCUUCAUAUUACUUUAGUUCUAUAGCAUACUUGCAUCUUUAACAUGCUAUCAUAGUACAUUUAGAAUGAUUGCCUUUGAUUUUUUUUUUAAAUUCUGUGUGUGUGUGUGUAAAAUGCCAAUUCAACAGAGGAUUGAGCAUCA
B11: chr21:14371318:14371404:-|3pUTR|ENSG00000155304|msi1_unk|FALSE|overlapping (ssRNA)
RNA: GGGAGUUCUACAGUCCGACGAUCUAUGAAUAACAAUCUGAAGUCUUUUCAUAAAAAAAAUUAAUAAACUUUAGUUGUACAUUUAGCCAGUGUUAUUUGAAGUAUGUAACUUUUAAAAUAUUAAGUGUCUUGUAUGAUUAGAAUCAACAGAGGAUUGAGCAUCA
B12: ENSG00000070961:be:win_5751|3pUTR|ENSG00000070961|bound_else_gene|NA|bound_elsewhere_windowed (ssRNA)
RNA: GGGAGUUCUACAGUCCGACGAUCCUAAAAAUUGACCCUAUCAACUGGAGAGCCCACAAGGCAUAGGGAAUAGAGAAAAGGGAAAUGUUUUCAGUUUUCUUUUUUAUUUUGGUUAUGCUUAAAUAUGAAUGUAAUUACCAAAAGCAACAGAGGAUUGAGCAUCA
B13: chr1:3780741:3780842:-|3pUTR|ENSG00000130764|unk|total|mutant (ssRNA)
RNA: GGGAGUUCUACAGUCCGACGAUCCCAAGCCGCUGGGACUACAGGUGUGUGCCACUAAGCUCAGCUAAUUUUUGUAUUUUCCGCCGAGACGGGGUUUCACCAUUUUGACCAGGAUGGUCUUGAUCUCUUGACCUCAUGAUCUGUCAACAGAGGAUUGAGCAUCA

For this assay, the target named is T1, UNK ZnF1-6 (called full-length) (human, UniProt Q9C0B0 30-357).
T1 sequence: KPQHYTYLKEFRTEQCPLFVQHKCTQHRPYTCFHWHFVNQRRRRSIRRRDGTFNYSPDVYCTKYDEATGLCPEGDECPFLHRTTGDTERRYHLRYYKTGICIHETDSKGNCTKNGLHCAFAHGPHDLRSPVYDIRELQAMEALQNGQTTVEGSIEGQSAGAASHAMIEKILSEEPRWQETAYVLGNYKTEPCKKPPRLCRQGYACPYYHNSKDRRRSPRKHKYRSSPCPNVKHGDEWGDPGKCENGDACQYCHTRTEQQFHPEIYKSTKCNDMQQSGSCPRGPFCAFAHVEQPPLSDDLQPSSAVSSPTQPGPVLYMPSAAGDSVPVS
Kind of assay: nsRBNS (natural sequence RNA bind-n-seq); RBNS binding buffer (assumed for nsRBNS): 25 mM Tris pH 7.5, 150 mM KCl, 3 mM MgCl2, 0.01% Triton X-100, 500 ug/ml BSA, 20 U/ml SUPERase-In, 4 C; UNK is unkempt and MSI1 is Musashi-1; names of the RNAs are library labels; protein concentration not given here; high values mean tight binding.
The molecule B1 showed a binding signal of 1.84 enrichment R.

B2 had a binding signal of 2.85 enrichment R. In the case of B3 it was 21 enrichment R; in that of B4, 0.997 enrichment R.

Regarding B5, the binding signal turned out to be 15.8 enrichment R.

Consider B6, for which the binding signal was 1.94 enrichment R. On to B7, for which the binding signal was determined as 9.89 enrichment R.

In turn, B8 displayed a binding signal of 21.9 enrichment R. In the case of B9 it was 62.3 enrichment R. For the molecule B10, the binding signal turned out to be 5 enrichment R. In the case of B11 it was 1.48 enrichment R; in that of B12, 0.412 enrichment R. In the case of B13 it was 0.591 enrichment R.
